Potency data for 21 compounds are collected here from PubChem BioAssay (Tox21).

Several values for one entry are separate records, joined by “and”; a condition that tells them apart may be missing. Identical values can stand only once. Inconclusive results are not listed. More than one record can exist for a structure, and the calls need not agree. Activity calls are given as the source filed them. Calls follow the shape of the dose curve; as a rule, active = well fitted curve in the direction sought with a large enough effect in the repeat runs; inconclusive = weak or mixed curves; inactive = no such curve, though single readings can be large; an effect the other way counts as inactive or inconclusive.

Assay [1] in a line: A CellTox Green Cytotoxicity Assay to monitor cytotoxicity in HepG2 cells - 32 hour (AID 1224883). Also: nearly all actives have a fitted effect of over 50% in size. Also: potency is read from the fitted curve at half-maximal effect. The procedure, abridged: (§1)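 Cells and non-lytic dye reagent are dispensed together (600 HepG2 cells/well) and incubated 5 h before DMSO compound transfer. Kinetic fluorescence is then recorded in the same wells during 40 h at 37 C.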
Assay [2] is described as follows: qHTS RealTime-Glo MT Cell Viability Assay in HepG2 cells - 16 hour (AID 1224885). Also: nearly all actives have a fitted effect of over 50% in size. Also: potency is read from the fitted curve at half-maximal effect. The procedure, abridged:
(§2)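 qHTS, HepG2, 600 cells/well, RealTime-Glo (NanoLuc + prosubstrate) added with cells; 5 h preincubation; DMSO compound addition; 37 C; luminescence at 0/8/16/24/32/40 h.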
(In qHTS, concentration-response curves come from the screen itself.)

The nature of assay [3]: qHTS RealTime-Glo MT Cell Viability Assay in HEK293 cells - 24 hour (AID 1224886). Also: nearly all actives have a fitted effect of over 50% in size. Also: potency is read from the fitted curve at half-maximal effect. A digest of the protocol: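 Assay medium contained NanoLuc luciferase plus cell-permeant prosubstrate, added with HEK293 cells at 600 cells/well. After 5 h at 37 C/5% CO2 compounds were added; plates stayed at 37 C for 40 h with serial luminescence reads.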
Assay [4] can be described thus: qHTS RealTime-Glo MT Cell Viability Assay in HEK293 cells - 8 hour (AID 1224887). Also: nearly all actives have a fitted effect of over 50% in size. Also: potency is read from the fitted curve at half-maximal effect. The procedure, abridged: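 Real-time viability in HEK293: signal arises when living cells convert a prosubstrate for NanoLuc in the medium, so luminescence tracks viable cell number. Compound (23 nL, DMSO) added 5 h post-seeding; kinetic reads at 0–40 h, 37 C.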
Assay [5] is described as follows: A CellTox Green Cytotoxicity Assay to monitor cytotoxicity in HEK293 cells - 16 hour (AID 1224888). Also: nearly all actives have a fitted effect of over 35% in size. Also: potency is read from the fitted curve at half-maximal effect. A digest of the protocol:
(§3)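 Cells (HEK293, 600/well) and dye reagent are dispensed together. After 5 h at 37 C, 23 nL compound is pinned in. Plates stay at 37 C for 40 h with fluorescence read at 0h, 8h, 16h, 24h, 32h and 40h.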

Assay [6] in a line: qHTS RealTime-Glo MT Cell Viability Assay in HepG2 cells - 0 hour (AID 1224889). Also: nearly all actives have a fitted effect of over 50% in size. The procedure, abridged:
as §2

The nature of assay [7]: A CellTox Green Cytotoxicity Assay to monitor cytotoxicity in HepG2 cells - 8 hour (AID 1224890). Also: nearly all actives have a fitted effect of over 45% in size. A digest of the protocol: as §1
Assay [8] in a line: qHTS assay to identify small molecule antagonists of the estrogen receptor alpha (ER-alpha) signaling pathway using the BG1 cell line in the presence of 0.1 nM 17-beta-estradiol - cell viability counter screen (AID 1259241). Also: nearly all actives have a fitted effect of over 40% in size. Also: potency is read from the fitted curve at half-maximal effect. A digest of the protocol: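 VM7Luc4E2, 4,000 cells/well, phenol red-free medium + 10% charcoal-stripped FBS; 24 hr plating; cpd + 0.1 nM E2 final, 22 hr 37C/5% CO2; CellTiter-Fluor 30 min, fluorescence.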

Assay [9] in a line: qHTS assay to identify small molecule antagonists of the androgen receptor (AR) signaling pathway using the MDA cell line in the presence of 0.5 nM R1881 - cell viability counter screen (AID 1259242). Also: nearly all actives have a fitted effect of over 45% in size. Also: potency is read from the fitted curve at half-maximal effect. The procedure, abridged: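 Steps: plate MDA-kb2 cells, rest 5 hr at 37C without CO2; pin in compounds in DMSO; add R1881 to 0.5 nM final; incubate 16 hr; add CellTiter-Fluor, 30 min; read fluorescence.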

A short description of assay [10]: A CellTox Green Cytotoxicity Assay to monitor cytotoxicity in HEK293 cells - 8 hour (AID 1224884). Also: nearly all actives have a fitted effect of over 35% in size. Also: potency is read from the fitted curve at half-maximal effect. A digest of the protocol: as §3

Regarding `CC(C)=CCOc1ccc(/C=C/C(=O)c2ccc(OCC=C(C)C)cc2OCC(=O)O)cc1`, the Potency entry in assay [1], in [2], in assay [3], in [4], in assay [5] and in [6] was “inactive” in each case. For the same compound, the Potency entry in [7] and in assay [8] was “inactive” each time.

`O=C1C=CC(=O)N1`: the Potency in [1] is 20 µM (active); in [2] it was 25.2 µM (active); in assay [3] it was 12.6 µM (active); in assay [4] it was 15.9 µM (active); in [5] it was 22.5 µM (active); in assay [8], 55.9 µM (active). Also, the Potency in assay [9] is 49.8 µM (active). Also, the Potency result in [6] was “inactive”.

Regarding `CNC(=O)c1ccccc1`, the Potency result in assay [1], in assay [2], in assay [3], in [4], in assay [5] and in assay [6] was “inactive” each time. Moreover, the Potency result in [7], in [8] and in [9] was “inactive” each time.

For the compound `CCCCCCCCCCCCCCCC(=O)OC[C@H](O)[C@H]1OC(=O)C(O)=C1O`, the Potency result in assay [1], in assay [2], in assay [3], in [4], in assay [6] and in assay [7] was “inactive” in each case. For the same compound, the Potency result in assay [8] and in [9] was “inactive” each time.

Regarding `O=C1c2ccccc2Cc2ccccc21`, the Potency entry in assay [1], in assay [2], in [3], in assay [5], in assay [6] and in assay [7] was “inactive” throughout. In addition, the Potency entry in assay [8] and in [9] was “inactive” in each case.

For `CC(C)(C)NC(=O)[C@@H]1C[C@@H]2CCCC[C@@H]2CN1C[C@@H](O)[C@H](Cc1ccccc1)NC(=O)[C@H](CC(N)=O)NC(=O)c1ccc2ccccc2n1`, the Potency in [1] is 55.7 µM (active); in [2] it was 55.7 µM (active); in assay [3], 19.7 µM (active); in assay [4], 19.7 µM (active); in [8], 27.7 µM (active); in assay [9], 61.9 µM (active). Moreover, the Potency result in assay [5], in assay [6] and in [7] was “inactive” each time.

For the compound `NNc1nc(-c2ccccc2)cs1`, the Potency result in assay [1], in assay [10], in assay [5], in assay [6], in [8] and in assay [9] was “inactive” each time.

For the compound `CCC(C)Nc1ccc(NC(C)CC)cc1` (stereo unspecified), the Potency was 19.9 µM (active) in assay [1]; 17.7 µM (active) in assay [2]; 4.45 µM (active) in assay [3]; 4.99 µM (active) in assay [4]; 39.7 µM (active) in [5]; 9.88 µM (active) in [8]. For the same compound, the Potency in assay [9] was 24.8 µM (active).

On to `CCCCN(CCCC)C(=O)N(CCCC)CCCC`, for which the Potency entry in [1], in [2], in assay [3], in assay [4], in [5] and in assay [6] was “inactive” throughout. Also, the Potency result in assay [7], in [8] and in [9] was “inactive” each time.

`CO[Si](CCCNc1ccccc1)(OC)OC`: the Potency result in assay [1], in [2], in assay [3], in assay [4], in [5] and in assay [6] was “inactive” each time. Moreover, the Potency result in [7], in assay [8] and in assay [9] was “inactive” each time.

In the case of `O=C(NO)C1(NS(=O)(=O)c2ccc(Oc3ccc(F)cc3)cc2)CCOCC1`, the Potency result in [1], in assay [2], in assay [3], in [4], in assay [5] and in assay [6] was “inactive” each time. The Potency result in assay [7], in assay [8] and in assay [9] was “inactive” throughout.

Regarding `CCCC(c1cc(C(C)(C)C)c(O)cc1C)c1cc(C(C)(C)C)c(O)cc1C`, the Potency in assay [1] was 35.1 µM (active); in assay [2], 44.2 µM (active); in assay [3] it was 22.1 µM (active); in [4], 44.2 µM (active); in assay [8] it was 61.9 µM (active); in assay [9], 49.2 µM (active). Also, the Potency entry in assay [6] was “inactive”.

On to `Oc1ccc2c(c1)-c1ccccc1C2`, for which the Potency in [1] was 49 µM (active). For the same compound, the Potency entry in assay [10], in assay [5], in assay [6], in assay [8] and in assay [9] was “inactive” throughout.

For `CCCCCCCCOC(=O)c1ccc(O)cc1`, the Potency entry in [1] is “inactive and 43.6 µM (active)”; in [3] it was 24.5 µM (active); in assay [4], 43.5 µM (active); in [5] it was 48.8 µM (active) and 49 µM (active). For the same compound, the Potency result in assay [2], in assay [6], in assay [7], in [8] and in assay [9] was “inactive” in each case.

For the compound `CN1CCN(CCC(=O)N2c3ccccc3Sc3ccc(C(F)(F)F)cc32)CC1`, in assay [1], the Potency is 19 µM (active). Besides, the Potency entry in assay [10], in assay [5] and in assay [8] was “inactive” in each case.

As for `CCCN(CCC)c1c([N+](=O)[O-])cc(C(F)(F)F)c(N)c1[N+](=O)[O-]`, the Potency was 54.8 µM (active) in [1]; 48.9 µM (active) in assay [2]; 19.4 µM (active) in assay [3]; 9.75 µM (active) in assay [4]; 60.9 µM (active) in assay [8]; 60.9 µM (active) in assay [9]. The Potency result in [6] was “inactive”.

Take `CC(C)(C)C(=O)OCOC(=O)C1N2C(=O)CC2S(=O)(=O)C1(C)C` (stereo unspecified): the Potency entry in assay [1], in assay [2], in [3], in assay [4], in [5] and in assay [6] was “inactive” in each case. For the same compound, the Potency result in assay [8] and in [9] was “inactive” throughout.

For the compound `Oc1ccc2cc(SSc3ccc4cc(O)ccc4c3)ccc2c1`, the Potency result in [1], in assay [2], in assay [6], in assay [8] and in assay [9] was “inactive” throughout. Also, the Potency in [3] was 49 µM (active); in assay [4], 39 µM (active).

Consider `N/C(=N\N=C\c1ccc(Cl)cc1)N/N=C/c1ccc(Cl)cc1`, for which the Potency in assay [1], in [10] and in assay [5] was 23.9 µM (active) in each case. The Potency entry in [8] and in assay [9] was “inactive” each time.

Regarding `COc1cccc(N)c1`, the Potency result in assay [1], in assay [2], in [3], in assay [4], in assay [5] and in [6] was “inactive” throughout. Also, the Potency entry in assay [7], in [8] and in [9] was “inactive” each time.

On to `CCCCN1C(=O)[C@@H]([C@H](O)C2CCCCC2)NC(=O)C12CCN(Cc1ccc(Oc3ccc(C(=O)O)cc3)cc1)CC2`, for which the Potency result in [1], in assay [2], in assay [3], in assay [4], in [5] and in assay [6] was “inactive” each time. The Potency result in assay [7], in [8] and in assay [9] was “inactive” throughout.
